From PubChem BioAssay (Tox21)
Values joined by “and” are separate entries in the source; they are usually repeats but may differ in a detail not shown here. Equal entries are not always repeated. Results filed as inconclusive are left out. A call without a number means that no potency is given here. Where a structure was tested more than once in an assay, its records may differ in their call. Active and inactive are the calls of the source. Unless noted, calls follow the shape of the full dose curve.

Experiments:
[1] = molecular target: Peroxisome proliferator-activated receptor delta (Homo sapiens) (UniProt Q03181); experiment: qHTS assay to identify small molecule antagonists of the peroxisome proliferator-activated receptor delta (PPARd) signaling pathway (AID 743215; active = well fitted inhibition curve with a large enough effect in the signal ratio in the repeat runs, not every such curve was filed as active; the % refers to the signal ratio;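 also: cells stimulated with agonist L165041 at 300 nM final during compound exposure; series mostly up to about 62 µM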)
Outline: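 With L165041 present at 300 nM final, compounds were incubated 17 h at 37 C on PPARd UAS-bla HEK293H cells. A FRET-based beta-lactamase substrate was then applied for 2 h at room temperature and fluorescence intensity recorded.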

[2] = qHTS assay to identify small molecule agonists of the farnesoid-X-receptor (FXR) signaling pathway - cell viability counter screen (AID 743218; active = well fitted curve in the direction sought with a large enough effect in the repeat runs; an effect the other way counts as inactive or inconclusive; also: nearly all actives have a fitted effect of over 45% in size)
Outline: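 After 16 h at 37 C with test compounds, FXR-bla HEK 293T cells were given LiveBLAzer B/G substrate for 2 h at RT and then CellTiter-Glo; luminescence was taken after 30 min.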

[3] = qHTS assay to identify small molecule antagonists of the farnesoid-X-receptor (FXR) signaling pathway - cell viability counter screen (AID 743221; active = well fitted cell-killing curve with a large enough effect in the repeat runs, not every such curve was filed as active; also: nearly all actives have a fitted effect of over 50% in size)
Outline: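 In GeneBLAzer FXR-UAS-bla HEK 293T cells stimulated with 50 uM chenodeoxycholic acid (final), compounds acted for 16 h at 37 C. Viability was assessed afterwards by CellTiter-Glo luminescence.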

[4] = molecular target: Vitamin D3 receptor (Homo sapiens) (UniProt P11473); experiment: qHTS assay to identify small molecule agonists of the vitamin D receptor (VDR) signaling pathway (AID 743222)
Outline: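 VDR-bla cells were seeded, left 4 h, treated with compounds in DMSO for 16 h, incubated 2 h at RT with B/G FRET substrate, and read for fluorescence.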

[5] = qHTS assay to identify small molecule agonists of the vitamin D receptor (VDR) signaling pathway - cell viability counter screen (AID 743224; active = well fitted curve in the direction sought with a large enough effect in the repeat runs; an effect the other way counts as inactive or inconclusive; also: nearly all actives have a fitted effect of over 50% in size; also: potency is read from the fitted curve at half-maximal effect)
Outline: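 Here cell health was gauged by luminescent ATP detection (CellTiter-Glo, 30 min RT) in VDR-bla cells that had been incubated with test compounds for 16 h at 37C and 5% CO2.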

[6] = qHTS assay to identify small molecule antagonists of the vitamin D receptor (VDR) signaling pathway - cell viability counter screen (AID 743225; active = well fitted curve in the direction sought with a large enough effect in the repeat runs; an effect the other way counts as inactive or inconclusive; also: nearly all actives have a fitted effect of over 50% in size)
Outline: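 Luminescent cell viability (CellTiter-Glo) in VDR-bla HEK 293T cells after 16 h compound exposure at 37C in the presence of 3 nM final 1-alpha,25-dihydroxy vitamin D3.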

[7] = qHTS assay to identify small molecule agonists of the NFkB signaling pathway - cell viability counter screen (AID 1159515); also: nearly all actives have a fitted effect of over 55% in size; also: potency is read from the fitted curve at half-maximal effect
Outline: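 5 hr compound treatment of NFkB-bla ME-180 cells (2,000/well, seeded overnight beforehand), followed by reporter substrate for 1.5 hr. CellTiter-Glo added afterward; luminescence after 30 min RT.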

[8] = qHTS assay to identify small molecule agonists of the endoplasmic reticulum stress response signaling pathway - cell viability counter screen (AID 1159517);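 also: HeLa cells carrying an ER stress response element beta-lactamase reporter; series mostly up to about 61 µM; nearly all actives have a fitted effect of over 50% in size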
Outline: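 Cells, HeLa ESRE-bla; density, 1,500/well; dosing, 5 hr at 37 C, 5% CO2; readout, CellTiter-Glo luminescence after 30 min RT.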

[9] = qHTS assay to identify small molecule antagonists of the retinoid-related orphan receptor gamma (ROR-gamma) signaling pathway - cell viability counter screen (AID 1159520; active = well fitted curve in the direction sought with a large enough effect in the repeat runs; an effect the other way counts as inactive or inconclusive; also: nearly all actives have a fitted effect of over 50% in size)
Outline: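 Cytotoxicity was read from cellular ATP (CellTiter-Glo luminescence) after 16 hr at 37 C with 1 uM doxycycline induction. The inducer was added 2 hr after compound transfer to Tet-on ROR gamma CHO cells.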

[10] = molecular target: Nuclear receptor ROR-gamma (Homo sapiens) (UniProt P51449); experiment: qHTS assay to identify small molecule antagonists of the retinoid-related orphan receptor gamma (ROR-gamma) signaling pathway (AID 1159521; active = well fitted curve in the direction sought with a large enough effect in the repeat runs; an effect the other way counts as inactive or inconclusive; also: nearly all actives have a fitted effect of over 50% in size; also: potency is read from the fitted curve at half-maximal effect)
Outline: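 CHO cells expressing RORγ under a TET-on promoter, luciferase under RORE control. Dox 1 uM final, 16 h; compounds added 2 h prior. Luminescence decrease measured.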

[11] = qHTS assay to identify small molecule agonists of the AP-1 signaling pathway - cell viability counter screen (AID 1159525); also: nearly all actives have a fitted effect of over 55% in size
Outline: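 Luminescent ATP readout (Cell Titer Glo, 30 min RT), normalised to DMSO and tetra n-octyl ammonium bromide controls. Cells were ME-180 AP-1-bla in 0.5% dialyzed FBS Opti-MEM, with a 5 h, 37 °C compound exposure.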

[12] = molecular target: Bile acid receptor (Homo sapiens) (UniProt Q96RI1); experiment: qHTS assay to identify small molecule antagonists of the farnesoid-X-receptor (FXR) signaling pathway (AID 743217; active = well fitted inhibition curve with a large enough effect in the signal ratio in the repeat runs, not every such curve was filed as active; the % refers to the signal ratio)
Outline: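 In this cell-based antagonist screen, inhibition of CDCA-driven (50 uM final) UAS-beta-lactamase expression in HEK 293T cells was measured by FRET fluorescence following 16 h compound exposure at 37 °C.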

[13] = molecular target: Bile acid receptor (Homo sapiens) (UniProt Q96RI1); experiment: qHTS assay to identify small molecule agonists of the farnesoid-X-receptor (FXR) signaling pathway (AID 743220; active = well fitted activation curve with a large enough effect in the signal ratio in the repeat runs, not every such curve was filed as active; the % refers to the signal ratio)
Outline: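 Beta-lactamase reporter under UAS control in GeneBLAzer FXR HEK 293T cells (5000/well) measured with LiveBLAzer FRET substrate after 2 h at room temperature. Compound exposure lasted 16 h at 37C.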

[14] = molecular target: Vitamin D3 receptor (Homo sapiens) (UniProt P11473); experiment: qHTS assay to identify small molecule antagonists of the vitamin D receptor (VDR) signaling pathway (AID 743223; active = well fitted inhibition curve with a large enough effect in the signal ratio in the repeat runs, not every such curve was filed as active; the % refers to the signal ratio)
Outline: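 Agonist 1alpha,25-dihydroxyvitamin D3 (3 nM in well) was added with each compound to VDR-bla cells preincubated 4 h. Cells stood 16 h at 37C, then FRET substrate 2 h at room temperature; fluorescence intensity recorded.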

[15] = qHTS assay to identify small molecule agonists of the AP-1 signaling pathway (AID 1159526)
[16] = molecular target: Retinoic acid receptor RXR-alpha (Homo sapiens) (UniProt P19793); experiment: qHTS assay to identify small molecule agonists of the RXR signaling pathway (AID 1159527); also: nearly all actives have a fitted effect of over 35% in size; also: potency is read from the fitted curve at half-maximal effect
Outline: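 Beta-lactamase reporter assay, agonist format. Engineered HEK 293T line, charcoal-stripped FBS at 2%, overnight (16 hr) exposure, fluorescence at 460 and 530 nm after 405 nm excitation.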

[17] = molecular target: Peroxisome proliferator-activated receptor delta (Homo sapiens) (UniProt Q03181); experiment: qHTS assay to identify small molecule agonists of the peroxisome proliferator-activated receptor delta (PPARd) signaling pathway (AID 743212)
Outline: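 HEK293H UAS-bla reporter cells, human PPARd system; compounds delivered in DMSO after 5 h plating, then at 37 C. Beta-lactamase FRET read, 2 h RT substrate step.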

[18] = qHTS assay to identify small molecule antagonists of the peroxisome proliferator-activated receptor delta (PPARd) signaling pathway - cell viability counter screen (AID 743213; active = well fitted curve in the direction sought with a large enough effect in the repeat runs; an effect the other way counts as inactive or inconclusive; also: nearly all actives have a fitted effect of over 50% in size)
Outline: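 HEK293H cells with the PPARd UAS-bla reporter, co-treated 17 h at 37 C with compounds and L165041 (300 nM final), were lysed with CellTiter-Glo. Luminescence indicated viable cell content.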

[19] = qHTS assay to identify small molecule agonists of the endoplasmic reticulum stress response signaling pathway (AID 1159516; active = well fitted activation curve with a large enough effect in the signal ratio in the repeat runs, not every such curve was filed as active; the % refers to the signal ratio)
Outline: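 Reporter HeLa cells (ESRE-beta-lactamase) underwent 5 hr compound incubation at 37 C and 5% CO2 in quantitative HTS format. Detection followed 2 hr of FRET substrate loading at room temperature.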

Peroxisome proliferator-activated receptor delta (Homo sapiens), sequence (Q03181 whole entry, looked up): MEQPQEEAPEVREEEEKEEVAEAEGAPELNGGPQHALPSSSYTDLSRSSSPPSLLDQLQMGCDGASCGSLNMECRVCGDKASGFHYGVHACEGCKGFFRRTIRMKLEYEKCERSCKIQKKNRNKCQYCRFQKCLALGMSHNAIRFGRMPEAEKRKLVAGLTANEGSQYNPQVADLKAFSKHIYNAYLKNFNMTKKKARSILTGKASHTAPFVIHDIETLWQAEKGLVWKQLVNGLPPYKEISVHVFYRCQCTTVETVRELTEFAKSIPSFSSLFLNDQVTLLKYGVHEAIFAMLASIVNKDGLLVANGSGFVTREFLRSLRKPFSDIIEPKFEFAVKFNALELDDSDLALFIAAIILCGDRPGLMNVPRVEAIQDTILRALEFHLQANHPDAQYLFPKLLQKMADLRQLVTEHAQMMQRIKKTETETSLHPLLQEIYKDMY
Bile acid receptor (Homo sapiens), sequence (Q96RI1 whole entry, looked up): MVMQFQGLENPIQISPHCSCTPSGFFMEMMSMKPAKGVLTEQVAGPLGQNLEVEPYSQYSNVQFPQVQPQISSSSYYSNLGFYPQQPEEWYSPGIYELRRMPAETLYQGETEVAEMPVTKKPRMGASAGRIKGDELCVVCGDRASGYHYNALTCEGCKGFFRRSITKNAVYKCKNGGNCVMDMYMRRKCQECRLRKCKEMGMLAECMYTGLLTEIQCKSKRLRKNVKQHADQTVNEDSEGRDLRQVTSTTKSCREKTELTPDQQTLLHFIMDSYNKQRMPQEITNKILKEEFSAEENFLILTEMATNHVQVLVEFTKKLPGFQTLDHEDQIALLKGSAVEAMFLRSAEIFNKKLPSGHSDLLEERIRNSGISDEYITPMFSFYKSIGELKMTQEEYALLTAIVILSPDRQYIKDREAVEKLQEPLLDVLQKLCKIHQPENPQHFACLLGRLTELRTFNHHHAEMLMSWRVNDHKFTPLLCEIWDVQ
Vitamin D3 receptor (Homo sapiens), sequence (P11473 whole entry, looked up): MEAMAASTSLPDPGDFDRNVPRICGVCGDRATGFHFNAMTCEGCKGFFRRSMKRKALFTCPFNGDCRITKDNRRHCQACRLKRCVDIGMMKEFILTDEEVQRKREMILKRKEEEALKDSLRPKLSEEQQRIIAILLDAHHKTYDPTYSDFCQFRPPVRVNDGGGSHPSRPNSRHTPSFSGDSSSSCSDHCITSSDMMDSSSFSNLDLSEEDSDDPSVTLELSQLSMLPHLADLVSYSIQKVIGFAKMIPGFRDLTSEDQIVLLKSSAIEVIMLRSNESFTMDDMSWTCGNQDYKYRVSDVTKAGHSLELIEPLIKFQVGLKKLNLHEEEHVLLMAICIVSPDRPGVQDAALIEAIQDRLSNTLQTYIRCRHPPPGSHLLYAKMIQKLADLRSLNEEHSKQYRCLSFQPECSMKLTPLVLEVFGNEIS
Retinoic acid receptor RXR-alpha (Homo sapiens), sequence (P19793 whole entry, looked up): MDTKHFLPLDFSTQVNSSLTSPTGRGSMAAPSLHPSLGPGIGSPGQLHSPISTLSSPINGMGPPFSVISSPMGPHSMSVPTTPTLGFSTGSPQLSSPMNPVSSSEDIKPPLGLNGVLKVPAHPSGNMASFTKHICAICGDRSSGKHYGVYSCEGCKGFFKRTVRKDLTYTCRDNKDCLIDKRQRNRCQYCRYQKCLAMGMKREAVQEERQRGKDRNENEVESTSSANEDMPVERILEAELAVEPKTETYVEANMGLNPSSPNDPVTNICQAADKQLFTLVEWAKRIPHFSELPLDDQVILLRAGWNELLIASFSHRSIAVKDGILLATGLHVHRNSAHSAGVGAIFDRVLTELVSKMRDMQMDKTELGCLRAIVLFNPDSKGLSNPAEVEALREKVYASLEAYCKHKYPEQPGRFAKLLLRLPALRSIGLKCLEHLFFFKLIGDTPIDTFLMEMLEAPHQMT

Row | Compound | Potency [1] | Potency [2] | Potency [3] | outcome [4] | Potency [5] | Potency [6] | Potency [7] | Potency [8] | Potency [9] | Potency [10] | Potency [11] | Potency [12] | outcome [13] | outcome [14] | outcome [15] | Potency [16] | outcome [17] | Potency [18] | Potency [19]
1 | COc1cc([C@@H]2c3cc4c(cc3[C@H](O)[C@H]3COC(=O)[C@H]23)OCO4)cc(OC)c1OC | inactive | inactive | inactive | inactive | inactive | inactive | inactive | inactive | inactive | 30.6 nM (active) | inactive | – | – | – | – | – | – | – | –
2 | O=P(O)(O)O | – | inactive | inactive | inactive | inactive | – | inactive | – | inactive | inactive | inactive | inactive | inactive | inactive | inactive | inactive | – | – | –
3 | CCCCCCCCCCCO | inactive | inactive | inactive | inactive | inactive and 49 µM (active) | inactive | inactive and 49 µM (active) | inactive | inactive | inactive | inactive | – | inactive | inactive | inactive | inactive and 3.89 µM (active) | – | – | –
4 | CCC(C)(O)CCCC(C)C (centres undefined) | inactive | inactive | inactive | – | inactive | inactive | inactive | – | inactive | – | inactive | inactive | inactive | – | inactive | inactive | inactive | inactive | inactive
5 | O=CCc1ccccc1 | – | inactive | inactive | inactive | inactive | inactive | inactive | – | inactive | inactive | inactive | inactive | inactive | inactive | inactive | inactive | – | inactive | –
6 | CCC(C)CO (centres undefined) | inactive | inactive | inactive | inactive | inactive | – | inactive | inactive | inactive | inactive | inactive | inactive | inactive | inactive | inactive | inactive | inactive | inactive | –
7 | c1cc(N(CC2CO2)CC2CO2)ccc1OCC1CO1 (centres undefined) | – | – | inactive | – | inactive | – | inactive | – | inactive | 54.5 µM (active) and 61.1 µM (active) | inactive | – | – | – | inactive | – | – | inactive | –
8 | c1ccncc1 | – | inactive | inactive | inactive | inactive | inactive | inactive | inactive | inactive | inactive | inactive | – | – | – | inactive | inactive | – | inactive | –
9 | C=C(C)C(=O)OCCOC(=O)C(=C)C | inactive | inactive | inactive | inactive | inactive | – | inactive | inactive | inactive | inactive | inactive | – | – | inactive | inactive | inactive | inactive | – | inactive
10 | CC(C)OC(=O)C(C)(C)Oc1ccc(C(=O)c2ccc(Cl)cc2)cc1 | – | inactive | inactive | inactive | 13.8 µM (active) and inactive | inactive | inactive | inactive | inactive | 68600 nM (active) | inactive | inactive | inactive | inactive | inactive | – | inactive | – | inactive
11 | O=c1oc(=O)c2cc3c(=O)oc(=O)c3cc12 | inactive | – | inactive | inactive | inactive | inactive | inactive | inactive | inactive | inactive | inactive | – | – | inactive | inactive | – | inactive | – | inactive
12 | CC(C)Oc1ccc2c(=O)c(-c3ccccc3)coc2c1 | inactive | inactive | inactive | inactive | inactive | – | inactive | – | inactive | inactive | inactive | inactive | inactive | inactive | inactive | inactive | inactive | – | –
13 | O=C(OCc1ccccc1)c1ccccc1O | – | – | inactive | inactive | inactive | – | inactive | inactive | inactive | inactive | inactive | – | – | inactive | inactive | inactive | inactive | – | –
